Reference: PubChem BioAssay (EPA / NIEHS)
Activity calls are given as the source filed them. The calls were made as follows: active = hit-call score of the fitted dose curve at least 0.9, where 1 is the maximum; inactive = score below 0.9.

Test: APR_HepG2_CellLoss_24hr: Apredica 24-hour HepG2 Assay for Cell Loss (AID 2282908);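 as to AC50: fit in both directions so a hit may be cell loss or gain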
Details: high-content imaging
In short: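 Read-out: Hoechst 33342-stained nuclei counted by automated fluorescence imaging after formaldehyde fixation and Triton permeabilization. Ten concentrations, 0.39 to 200 uM, duplicate wells, 0.5% DMSO final. Gain or loss of signal fitted relative to DMSO baseline.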

Compound	outcome	AC50
O=C(O)c1ccc2c(c1)nc(C(=O)NC1CCN(C3CC3)CC1)n2Cc1cc(-c2ccc(Cl)s2)on1	inactive	–
C=CN1CCCC1=O	inactive	–
Nc1ccn([C@@H]2O[C@H](CO)[C@@H](O)[C@@H]2O)c(=O)n1	–	0.149 µM (active)
COCc1nnc(-c2ccc[n+]([O-])c2)n1-c1c(Cl)c(Cl)cc2[nH]c(=O)c(=O)[nH]c12	inactive	–
C=CCc1cc(S(=O)(=O)c2ccc(O)c(CC=C)c2)ccc1O	–	97.8 µM (active)
NC(N)=O	inactive	–
O=c1[nH]cnc2c1ncn2[C@H]1CC[C@@H](CO)O1	inactive	–
CCCCCCCCCCCCCCO	–	98.1 µM (active)
CCCCC(CC)C(=O)OCCOCCOCCOC(=O)C(CC)CCCC (stereo not given)	inactive	–
CC[C@H](C)C(=O)O[C@H]1C[C@H](O)C=C2C=C[C@H](C)[C@H](CC[C@@H](O)C[C@@H](O)CC(=O)O)[C@H]21	inactive	–
OC[C@H]1O[C@@](CO)(O[C@H]2O[C@H](CO)[C@@H](O)[C@H](O)[C@H]2O)[C@@H](O)[C@@H]1O	inactive	–
c1ccc2c(c1)-c1cccc3c1c-2cc1ccccc13	–	5.87 µM (active)
CCc1cccc(CC)c1N	inactive	–

Test: APR_HepG2_MicrotubuleCSK_24hr: Apredica 24-hour HepG2 Assay for Microtubule CSK Stabilty (AID 2282909)
Details: HepG2 microtubule cytoskeleton imaging, actives raise or lower the signal
In short: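 Read-out: alpha-tubulin immunofluorescence intensity by automated high-content imaging of fixed HepG2 cells after 24 h compound treatment. Ten concentrations, 0.39 to 200 uM, in duplicate; DMSO 0.5% v/v. Taxol positive control; DMSO-normalized bidirectional curve fitting.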

Compound	outcome	AC50
O=C(O)c1ccc2c(c1)nc(C(=O)NC1CCN(C3CC3)CC1)n2Cc1cc(-c2ccc(Cl)s2)on1	inactive	–
C=CN1CCCC1=O	inactive	–
Nc1ccn([C@@H]2O[C@H](CO)[C@@H](O)[C@@H]2O)c(=O)n1	inactive	–
COCc1nnc(-c2ccc[n+]([O-])c2)n1-c1c(Cl)c(Cl)cc2[nH]c(=O)c(=O)[nH]c12	inactive	–
C=CCc1cc(S(=O)(=O)c2ccc(O)c(CC=C)c2)ccc1O	inactive	–
NC(N)=O	inactive	–
O=c1[nH]cnc2c1ncn2[C@H]1CC[C@@H](CO)O1	inactive	–
CCCCCCCCCCCCCCO	–	107 µM (active)
CCCCC(CC)C(=O)OCCOCCOCCOC(=O)C(CC)CCCC (stereo not given)	inactive	–
CC[C@H](C)C(=O)O[C@H]1C[C@H](O)C=C2C=C[C@H](C)[C@H](CC[C@@H](O)C[C@@H](O)CC(=O)O)[C@H]21	inactive	–
OC[C@H]1O[C@@](CO)(O[C@H]2O[C@H](CO)[C@@H](O)[C@H](O)[C@H]2O)[C@@H](O)[C@@H]1O	inactive	–
c1ccc2c(c1)-c1cccc3c1c-2cc1ccccc13	inactive	–
CCc1cccc(CC)c1N	inactive	–

Test: APR_HepG2_MitoticArrest_24hr: Apredica 24-hour HepG2 Assay for Mitotic Arrest (AID 2282910)
Details: high-content imaging, actives raise or lower the signal
In short: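 High-content imaging of fixed HepG2 cells labeled with Hoechst 33342 and anti-phospho-histone H3, after 24 h treatment. Ten concentrations 0.39 to 200 uM in duplicate, final DMSO 0.5%; changes fitted both directions relative to DMSO.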

Compound	outcome	AC50
O=C(O)c1ccc2c(c1)nc(C(=O)NC1CCN(C3CC3)CC1)n2Cc1cc(-c2ccc(Cl)s2)on1	inactive	–
C=CN1CCCC1=O	inactive	–
Nc1ccn([C@@H]2O[C@H](CO)[C@@H](O)[C@@H]2O)c(=O)n1	inactive	–
COCc1nnc(-c2ccc[n+]([O-])c2)n1-c1c(Cl)c(Cl)cc2[nH]c(=O)c(=O)[nH]c12	inactive	–
C=CCc1cc(S(=O)(=O)c2ccc(O)c(CC=C)c2)ccc1O	–	51.5 µM (active)
NC(N)=O	inactive	–
O=c1[nH]cnc2c1ncn2[C@H]1CC[C@@H](CO)O1	inactive	–
CCCCCCCCCCCCCCO	–	99.3 µM (active)
CCCCC(CC)C(=O)OCCOCCOCCOC(=O)C(CC)CCCC (stereo not given)	inactive	–
CC[C@H](C)C(=O)O[C@H]1C[C@H](O)C=C2C=C[C@H](C)[C@H](CC[C@@H](O)C[C@@H](O)CC(=O)O)[C@H]21	inactive	–
OC[C@H]1O[C@@](CO)(O[C@H]2O[C@H](CO)[C@@H](O)[C@H](O)[C@H]2O)[C@@H](O)[C@@H]1O	inactive	–
c1ccc2c(c1)-c1cccc3c1c-2cc1ccccc13	–	15.5 µM (active)
CCc1cccc(CC)c1N	inactive	–

Test: APR_HepG2_MitoMembPot_24hr: Apredica 24-hour HepG2 Assay for Mitochondrial Membrane Potential (AID 2282911)
Details: imaging, actives raise or lower the signal
In short: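 HepG2, 24 hr dosing, 10 concentrations 0.39–200 uM, 0.5% DMSO final. Live-cell MitoTracker Red CMXRos 250 nM 30 min, then 3.7% formaldehyde fix. HCS fluorescence imaging, 20x; bidirectional fit vs DMSO baseline.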

Compound	outcome	AC50
O=C(O)c1ccc2c(c1)nc(C(=O)NC1CCN(C3CC3)CC1)n2Cc1cc(-c2ccc(Cl)s2)on1	inactive	–
C=CN1CCCC1=O	inactive	–
Nc1ccn([C@@H]2O[C@H](CO)[C@@H](O)[C@@H]2O)c(=O)n1	inactive	–
COCc1nnc(-c2ccc[n+]([O-])c2)n1-c1c(Cl)c(Cl)cc2[nH]c(=O)c(=O)[nH]c12	inactive	–
C=CCc1cc(S(=O)(=O)c2ccc(O)c(CC=C)c2)ccc1O	inactive	–
NC(N)=O	inactive	–
O=c1[nH]cnc2c1ncn2[C@H]1CC[C@@H](CO)O1	–	0.039 µM (active)
CCCCCCCCCCCCCCO	inactive	–
CCCCC(CC)C(=O)OCCOCCOCCOC(=O)C(CC)CCCC (stereo not given)	inactive	–
CC[C@H](C)C(=O)O[C@H]1C[C@H](O)C=C2C=C[C@H](C)[C@H](CC[C@@H](O)C[C@@H](O)CC(=O)O)[C@H]21	inactive	–
OC[C@H]1O[C@@](CO)(O[C@H]2O[C@H](CO)[C@@H](O)[C@H](O)[C@H]2O)[C@@H](O)[C@@H]1O	inactive	–
c1ccc2c(c1)-c1cccc3c1c-2cc1ccccc13	–	70.4 µM (active)
CCc1cccc(CC)c1N	inactive	–

Test: APR_HepG2_MitoMass_24hr: Apredica 24-hour HepG2 Assay for Mitochondrial Mass (AID 2282912)
Details: high-content imaging, actives raise or lower the signal
In short: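 HepG2, 24 hr dosing, 10 concentrations 0.39–200 uM in duplicate, DMSO 0.5% final. MitoTracker Red CMXRos 250 nM, 30 min pre-fix; 3.7% formaldehyde fix. Imaging-based fluorescence intensity; gain/loss fit vs DMSO baseline.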

Compound	outcome	AC50
O=C(O)c1ccc2c(c1)nc(C(=O)NC1CCN(C3CC3)CC1)n2Cc1cc(-c2ccc(Cl)s2)on1	inactive	–
C=CN1CCCC1=O	inactive	–
Nc1ccn([C@@H]2O[C@H](CO)[C@@H](O)[C@@H]2O)c(=O)n1	–	0.0391 µM (active)
COCc1nnc(-c2ccc[n+]([O-])c2)n1-c1c(Cl)c(Cl)cc2[nH]c(=O)c(=O)[nH]c12	inactive	–
C=CCc1cc(S(=O)(=O)c2ccc(O)c(CC=C)c2)ccc1O	–	52.7 µM (active)
NC(N)=O	inactive	–
O=c1[nH]cnc2c1ncn2[C@H]1CC[C@@H](CO)O1	inactive	–
CCCCCCCCCCCCCCO	–	106 µM (active)
CCCCC(CC)C(=O)OCCOCCOCCOC(=O)C(CC)CCCC (stereo not given)	inactive	–
CC[C@H](C)C(=O)O[C@H]1C[C@H](O)C=C2C=C[C@H](C)[C@H](CC[C@@H](O)C[C@@H](O)CC(=O)O)[C@H]21	inactive	–
OC[C@H]1O[C@@](CO)(O[C@H]2O[C@H](CO)[C@@H](O)[C@H](O)[C@H]2O)[C@@H](O)[C@@H]1O	inactive	–
c1ccc2c(c1)-c1cccc3c1c-2cc1ccccc13	–	8.67 µM (active)
CCc1cccc(CC)c1N	inactive	–
